Measured values: paper PMC11062922 (Nature Chemical Biology, 2023)
Like-named read-outs stand apart in the source and are kept apart here.

Tests used:
Design in all cases: species or system human, MV4-11 + K-562 + COLO205 + SK-N-BE2 + OVCAR-8
[1] = system: ADCK1; conditions: read-out: apparent Kd, n = 1
[2] = system: CDK17; conditions: read-out: apparent Kd, compound concentrations: 100 nM and 1000 nM (sheet 'Samples'), n = 1
[3] = system: CSNK1A1; conditions: read-out: apparent Kd, n = 1
[4] = system: PHKG2; conditions: read-out: apparent Kd, compound concentrations: 100 nM and 1000 nM (sheet 'Samples'), n = 1
[5] = system: RIOK2; conditions: read-out: apparent Kd; compound concentrations: 100 nM and 1000 nM (sheet 'Samples'), CATDS: 8.1231795228866102E-3; n = 1
[6] = system: STK3; conditions: read-out: apparent Kd, compound concentrations: 100 nM and 1000 nM (sheet 'Samples'), n = 1
[7] = system: TNIK; conditions: read-out: apparent Kd, n = 1
[8] = system: MAPK8; conditions: read-out: apparent Kd, n = 1
[9] = system: EPHA2; conditions: read-out: apparent Kd, n = 1
[10] = system: EPHB2; conditions: read-out: apparent Kd, n = 1
[11] = system: EPHB4; conditions: read-out: apparent Kd, n = 1
[12] = system: PTK6; conditions: read-out: apparent Kd, n = 1
[13] = system: HCK; conditions: read-out: apparent Kd, compound concentrations: 100 nM and 1000 nM (sheet 'Samples'), n = 1
[14] = system: SRC; conditions: read-out: apparent Kd, compound concentrations: 100 nM and 1000 nM (sheet 'Samples'), n = 1
[15] = system: YES1; conditions: read-out: apparent Kd; compound concentrations: 100 nM and 1000 nM (sheet 'Samples'), CATDS: 1.8559890598855499E-2; n = 1
[16] = system: PRKAA2; conditions: read-out: apparent Kd; compound concentrations: 100 nM and 1000 nM (sheet 'Samples'), CATDS: 1.2623383108322899E-2; n = 1
[17] = system: ROCK2; conditions: read-out: apparent Kd; compound concentrations: 100 nM and 1000 nM (sheet 'Samples'), CATDS: 1.22765922159753E-2; n = 1
[18] = compound concentrations:100 nM and 1000 nM (sheet 'Samples')

## CN(C)CCNC(=O)Nc1ccc(N(C)c2ccnc(Nc3ccc(CS(C)(=O)=O)cc3)n2)cc1.Cl [GW830900A]
[1]; [18]
  potency estimated from few doses: 88.9 nM

## O=C(O)C(F)(F)F.O=c1[nH]ccc2nc(N[C@@H]3CCNC3)nc(Nc3ccc4c(c3)S(=O)(=O)CC4)c12 [GSK2181306A]
[1]; compound concentrations: 100 nM and 1000 nM (sheet 'Samples'), CATDS: 1.2751360912585E-2
  potency estimated from few doses: 448 nM
[2]; CATDS: 9.5654152520578493E-3
  potency estimated from few doses: 979 nM
[3]; compound concentrations: 100 nM and 1000 nM (sheet 'Samples'), CATDS: 1.4603210367733301E-2
  potency estimated from few doses: 330 nM
[4]; CATDS: 1.09538750738594E-2
  potency estimated from few doses: 657 nM
[5]
  potency estimated from few doses: 1810 nM
[6]; CATDS: 1.36866990132516E-2
  potency estimated from few doses: 381 nM
[7]; compound concentrations: 100 nM and 1000 nM (sheet 'Samples'), CATDS: 1.2529799183739801E-2
  potency estimated from few doses: 467 nM

## Cc1cccc(Nc2nc(N[C@H]3CCNC3)ncc2C(N)=O)c1.Cl [GSK2197149A]
[1]; [18]
  potency estimated from few doses: 1560 nM
[3]; [18]
  potency estimated from few doses: 1560 nM
[7]; [18]
  potency estimated from few doses: 1590 nM

## CC(C)Oc1ccc2c(-c3ccnc(Nc4ccc(N5CCN(C)CC5)cc4)n3)cnn2n1 [GW696155X]
[1]; [18]
  potency estimated from few doses: 44.9 nM
[8]; [18]
  potency estimated from few doses: 352 nM

## CS(=O)(=O)CCn1c(=O)c(Oc2ccc(F)cc2F)cc2cnc(NC3CCOCC3)nc21 [RO5027956-000]
[9]; [18]
  potency estimated from few doses: 1060 nM
[10]; [18]
  potency estimated from few doses: 720 nM
[11]; [18]
  potency estimated from few doses: 519 nM
[8]; [18]
  potency estimated from few doses: 1130 nM
[12]; [18]
  potency estimated from few doses: 1310 nM

## Cc1ccccc1-n1ncc(C(=O)c2ccccc2)c1N [RO1151248-000]
[9]; compound concentrations: 100 nM and 1000 nM (sheet 'Samples'), CATDS: 1.9884880942714601E-2
  potency estimated from few doses: 1440 nM
[10]; compound concentrations: 100 nM and 1000 nM (sheet 'Samples'), CATDS: 2.84737750154796E-2
  potency estimated from few doses: 640 nM
[11]; compound concentrations: 100 nM and 1000 nM (sheet 'Samples'), CATDS: 3.0398268163298901E-2
  potency estimated from few doses: 567 nM
[13]; CATDS: 1.9651331650111199E-2
  potency estimated from few doses: 1480 nM
[12]; compound concentrations: 100 nM and 1000 nM (sheet 'Samples'), CATDS: 2.16089189660327E-2
  potency estimated from few doses: 1160 nM
[14]; CATDS: 2.0715769219535499E-2
  potency estimated from few doses: 1290 nM

## CCn1c(-c2cccnc2O)nc2cnccc21 [SB-736715]
[2]; CATDS: 1.55525424836102E-2
  potency estimated from few doses: 1200 nM
[3]; compound concentrations: 100 nM and 1000 nM (sheet 'Samples'), CATDS: 1.24384070369575E-2
  potency estimated from few doses: 1990 nM
[13]; CATDS: 1.6731376225889199E-2
  potency estimated from few doses: 1040 nM
[8]; compound concentrations: 100 nM and 1000 nM (sheet 'Samples'), CATDS: 1.2937412229939001E-2
  potency estimated from few doses: 1800 nM
[4]; CATDS: 1.25059866085428E-2
  potency estimated from few doses: 1960 nM
[14]; CATDS: 1.60653948835471E-2
  potency estimated from few doses: 1130 nM
[6]; CATDS: 1.16838495849846E-2
  potency estimated from few doses: 2360 nM
[15]
  potency estimated from few doses: 859 nM

## Cc1n[nH]c2cc(Nc3ccnc(Nc4cccc(CN5CCOCC5)c4)n3)ccc12 [GW682569X]
[1]; compound concentrations: 100 nM and 1000 nM (sheet 'Samples'), CATDS: 0.121280285214534
  potency estimated from few doses: 760 nM
[8]; compound concentrations: 100 nM and 1000 nM (sheet 'Samples'), CATDS: 8.8519756402374403E-2
  potency estimated from few doses: 1870 nM

## COc1cc[nH]c1/C=C1\C(=O)Nc2ccc(F)c(C#CC3(O)CCNCC3)c21.Cl [RO0282986-001]
[1]; compound concentrations: 100 nM and 1000 nM (sheet 'Samples'), CATDS: 9.6711432627754196E-3
  potency estimated from few doses: 1510 nM
[3]; compound concentrations: 100 nM and 1000 nM (sheet 'Samples'), CATDS: 9.4699947154489802E-3
  potency estimated from few doses: 1660 nM
[8]; compound concentrations: 100 nM and 1000 nM (sheet 'Samples'), CATDS: 1.15534009295916E-2
  potency estimated from few doses: 801 nM
[4]; CATDS: 1.06478310552471E-2
  potency estimated from few doses: 1050 nM
[16]
  potency estimated from few doses: 618 nM
[17]
  potency estimated from few doses: 668 nM
[6]; CATDS: 1.6307369361129399E-2
  potency estimated from few doses: 326 nM
[7]; compound concentrations: 100 nM and 1000 nM (sheet 'Samples'), CATDS: 1.31715083861153E-2
  potency estimated from few doses: 550 nM
